# Data from PubChem BioAssay (EPA / NIEHS).
# Several values for one entry are separate records, joined by “and”; a condition that tells them apart may be missing. Equal values may be shown once. Some compounds were tested as several samples or in several runs, with calls that do not always agree. Activity calls are given as the source filed them. Rule for the calls: active = hit-call score of the fitted dose curve at least 0.9, where 1 is the maximum; inactive = score below 0.9.
# Read-out: Macrophage colony-stimulating factor (MCSF), CSF1 (gene 1435)
# Assay: BSK_hDFCGF_MCSF: BioMAP Diversity Plus: hDFCGF Assay for Macrophage colony-stimulating factor (MCSF) Biomarker Activity (AID 2283060)
# Settings: primary human foreskin fibroblasts; actives raise or lower the signal
# Protocol: BSK_hDFCGF is a cell-based, multiplexed-readout assay that uses foreskin fibroblast, a human skin primary cell, with measurements taken at 24 hours after chemical dosing in a 96-well plate.BSK_hDFCGF_MCSF is an assay component measured in the BSK_hDFCGF assay. It measures M-CSF antibody related to regulation of gene expression using ELISA technology.Data from the assay component BSK_hDFCGF_MCSF was analyzed into 1 assay endpoint. This assay endpoint, BSK_hDFCGF_MCSF, was analyzed with bidirectional fitting relative to DMSO as the negative control and baseline of activity. Using a type of binding reporter, gain or loss-of-signal activity can be used to understand changes in the signaling as they relate to the gene CSF1. Furthermore, this assay endpoint can be referred to as a primary readout, because this assay has produced multiple assay endpoints where this one serves a signaling function. To generalize the intended target to other relatable targets, this assay endpoint is annotated to the cytokine intended target family, where the subfamily is colony stimulating factor.
# The levels of cell surface (or secreted, indicated by the prefix "s") biomarker endpoints were measured by ELISA. Overt cytotoxicity to cells in confluent adherent cultures (all systems other than the BT system) was assessed by measuring total protein levels using sulforhodamine B (SRB) staining in parallel cultures at the time of biomarker measurements, indicated as SRB endpoints. For proliferation assays for adherent cell types, individual cell types are cultured at sub-confluence and relative cell numbers quantified by SRB staining at time points optimized for each system (48 h: 3C and CASM3C systems; 72 h: BT and HDF3CGF systems; 96 h: SAg system). SRB was performed by staining cells with 0.1% SRB after fixation with 10% TCA and reading wells at 560 nm.Viability and proliferation of PBMC (T cells) was quantified by Alamar Blue reduction for the SAg and BT systems. For PBMC viability (referred to as PBMC Cytotoxicity within the assay endpoint names), cells were plated (75,000/well in a 96-well plate) and then chemical samples added for 1 h before addition of activators, SEB and TSST-1 (20 ng/mL final concentration each). Cells were incubated for 90 h. Then, Alamar Blue (20 uL/well) (Invitrogen, Cat DAL1100) was added for 6 h, and the plates were read with a fluorescence microplate reader at 546/580 nm (excitation/emission). For PBMC proliferation, cells were plated and activated as above but incubated for only 16 h prior to addition of Alamar Blue. Plates were read after 6 h.
Structure (SMILES),outcome,AC50
CC1(C)C(C=C(Cl)Cl)C1C(=O)OCc1cccc(Oc2ccccc2)c1 (stereo not given),inactive,–
COC(=O)c1c(Cl)nn(C)c1S(=O)(=O)NC(=O)Nc1nc(OC)cc(OC)n1,inactive,–
COC(=O)CSc1cc(N=c2sc(=O)n3n2CCCC3)c(F)cc1Cl,inactive,–
O=C(Nc1ccc([N+](=O)[O-])cc1Cl)c1cc(Cl)ccc1O,–,0.912 µM (active)
CCOC(=O)c1ccc(O)cc1,inactive,–
CN(C)C(=O)Nc1ccc(Cl)c(Cl)c1,inactive,–
CCOC(=O)[C@H](C)Oc1ccc(Oc2nc3ccc(Cl)cc3o2)cc1,inactive,–
CC(C)(c1ccc(O)cc1)c1ccc(O)cc1,inactive,–
CCCCC(CC)COC(=O)c1ccccc1C(=O)O (stereo not given),–,9.84 µM (active)
CCC(O)=C1C(=O)CC(C(=O)O)CC1=O (stereo not given),inactive,–
OB(O)O,inactive,–
CCCCC(CC)CN1C(=O)C2C3C=CC(C3)C2C1=O (stereo not given),–,20 µM (active)
CCCOC(=O)c1ccc(C(=O)OCCC)nc1,inactive,–
COC(=O)c1cccc(C)c1S(=O)(=O)NC(=O)Nc1nc(OCC(F)(F)F)nc(N(C)C)n1,inactive,–
CCCN(CCC)C(=O)SCC,inactive,–
CCOC(=O)C(C)Oc1ccc(Oc2nc3ccc(Cl)cc3o2)cc1 (stereo not given),inactive,–
CCCN(CCC)c1c([N+](=O)[O-])cc(C(F)(F)F)c(N)c1[N+](=O)[O-],–,27.9 µM (active)
COc1nc(C)nc(NC(=O)NS(=O)(=O)c2ccccc2OCCCl)n1,inactive,–
CC(=O)S[C@@H]1CC2=CC(=O)CC[C@]2(C)[C@H]2CC[C@@]3(C)[C@@H](CC[C@@]34CCC(=O)O4)[C@H]12,–,10.6 µM (active)
COC(=O)c1ccc(CNS(C)(=O)=O)cc1S(=O)(=O)NC(=O)Nc1nc(OC)cc(OC)n1,inactive,–

Structure (SMILES),outcome,AC50
CC(C)CCCCCCc1ccc(O)cc1,–,8.61 µM (active)
CCOC(=O)C(C)Oc1ccc(Oc2cnc3cc(Cl)ccc3n2)cc1 (stereo not given),inactive,–
O=C(O)c1ccccc1,inactive,–
CSC(=O)c1cccc2nnsc12,inactive,–
CCSC(=O)N(CC(C)C)CC(C)C,inactive,–
CC(=O)[C@H]1CC[C@H]2[C@@H]3CCC4=CC(=O)CC[C@]4(C)[C@H]3CC[C@]12C,inactive,–
O=C(O)C1(C(=O)Nc2ccc(Cl)cc2Cl)CC1,inactive,–
C[C@]12CC[C@@H]3c4ccc(O)cc4C[C@@H](CCCCCCCCCS(=O)CCCC(F)(F)C(F)(F)F)[C@H]3[C@@H]1CC[C@@H]2O (stereo not given in full),inactive,–
CCOC(=O)COc1cc(-n2ncc(C(F)(F)F)c(C)c2=O)c(F)cc1Cl,inactive,–
S=C([S-])NCCNC(=S)[S-].[Mn+2],–,25.8 µM (active)
N[C@@H](Cc1cc(I)c(Oc2ccc(O)c(I)c2)c(I)c1)C(=O)O,inactive,–
CCNc1nc(N)nc(Cl)n1,inactive,–
COc1c(Cl)ccc(Cl)c1C(=O)O,inactive,–
COC(=O)c1ccc(I)cc1S(=O)(=O)NC(=O)Nc1nc(C)nc(OC)n1,inactive,–
N#CSCSc1nc2ccccc2s1,–,1.56 µM (active) and 1.28 µM (active)
S=C(S)NCCNC(=S)S.[Mn+2].[S-]C([S-])=NCCN=C([S-])[S-].[Zn+2],inactive,1.41 µM (active)
C#C[C@]1(O)CC[C@H]2[C@@H]3CCC4=CC(=O)CC[C@@H]4[C@H]3CC[C@@]21CC,inactive,–
COC(=O)c1ccccc1S(=O)(=O)NC(=O)Nc1nc(OC(F)F)cc(OC(F)F)n1,inactive,–
CCCCCOC(=O)COc1cc(N2C(=O)C3=C(CCCC3)C2=O)c(F)cc1Cl,–,20 µM (active)
